Values joined by “and” are separate entries in the source; they are usually repeats but may differ in a detail not shown here. Equal entries are not always repeated. The panel holds about 83,000 compounds, 20% with a hit somewhere; the sample as a whole holds those more often.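 48-hour exposure, single concentration, 96-well plates; percent growth endpoint where 0 means no net growth. Active: below 10.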 A number with no mark means an inactive call. Active and inactive are the calls of the source.
Assays:
Experiment in all cases: NCI-60 one-dose screen, 48 h (100 = growth as untreated, 0 = no growth, -100 = all killed)
[1] = system: HCT-15 colon; settings: 10 µM unless noted
[2] = system: SNB-75 CNS; settings: 10 µM unless noted
[3] = system: SNB-19 CNS; settings: 10 µM unless noted
[4] = system: U251 CNS; settings: 10 µM unless noted
[5] = system: PC-3 prostate; settings: 10 µM unless noted
[6] = system: SK-MEL-5 melanoma; settings: 10 µM unless noted
[7] = system: UACC-62 melanoma; settings: 10 µM unless noted
[8] = system: LOX IMVI melanoma; settings: 10 µM unless noted
[9] = system: SK-MEL-28 melanoma; settings: 10 µM unless noted
[10] = system: SK-MEL-2 melanoma; settings: 10 µM unless noted
[11] = system: EKVX NSCLC; settings: 10 µM
[12] = system: SN12C renal; settings: 10 µM unless noted
[13] = system: UO-31 renal; settings: 10 µM unless noted
[14] = system: TK-10 renal; settings: 10 µM unless noted
[15] = system: ACHN renal; settings: 10 µM unless noted
[16] = system: CAKI-1 renal; settings: 10 µM unless noted
[17] = system: A498 renal; settings: 10 µM unless noted
[18] = system: CCRF-CEM leukemia; settings: 10 µM
[19] = system: MOLT-4 leukemia; settings: 10 µM unless noted

In the case of CCCCNc1ccc(Nc2ccccc2)cc1, the growth [1] is reported as 94.6%, the growth [2] is reported as 84.2% and the growth [3] is reported as 76.4%. It also gave a growth [4] of 34.8%, a growth [5] of 50.8% and a growth [6] of 67.3%. For the same molecule, the growth [7] was 60.6%, the growth [8] was 64.9% and the growth [9] was 94.9%. For the same molecule, the growth [10] was 87.3%, the growth [11] was 37% and the growth [12] was 71.9%. For the same molecule, the growth [13] was 86.6%, the growth [14] was 73.6% and the growth [15] was 77.6%. The growth [16] was 94.6%, the growth [17] was 82.7% and the growth [18] was 24.5%. It also gave a growth [19] of 84.6%.
In the case of CC1=C/C(O)CC(=O)Cc2nc(co2)C(=O)N2CCC=C2C(=O)OC(C(C)C)C(C)/C=C\C(=O)NC/C=C\1 (stereo not drawn), the growth [1] is reported as 90.1%, the growth [2] is reported as 80.8% and the growth [3] is reported as 89.8%. It also gave a growth [4] of 92.9%, a growth [5] of 71.5% and a growth [6] of 96.7%. The growth [7] was 84.9%, the growth [8] was 59.6% and the growth [9] was 32.6%. The growth [10] was 21.8%, the growth [11] was 90.2% and the growth [12] was 87.9%. For the same molecule, the growth [13] was 75.1%, the growth [14] was 127% and the growth [15] was 86.2%. The growth [16] was 81%, the growth [17] was 90.9% and the growth [18] was 37%. It also gave a growth [19] of 77.4%.
With O=C(CO)C(O)C(O)C(O)C(O)CO (stereo not drawn) the growth [1] was 103%, the growth [2] was 106% and 89.1% and the growth [3] was 104% and 103%. The growth [4] was 95.7% and 95.4%, the growth [5] was 101% and 96.1% and the growth [6] was 95.4% and 103%. The growth [7] was 98.3% and 101%, the growth [8] was 103% and 98.5% and the growth [9] was 108% and 101%. For the same molecule, the growth [10] was 104% and 108%, the growth [12] was 99.8% and 97.3% and the growth [13] was 97.8% and 96.6%. The growth [14] was 106% and 102%, the growth [15] was 110% and 109% and the growth [16] was 102% and 101%. The growth [17] was 97.5% and 100%, the growth [18] was 103% and 105% and the growth [19] was 106% and 95.8%.
With COc1ccc(Nc2ccc3ccccc3c2)cc1 the growth [1] was 78.2%, the growth [2] was 64.3% and the growth [3] was 79.5%. For the same molecule, the growth [5] was 71.5%, the growth [6] was 73.8% and the growth [7] was 62.1%. The growth [8] was 74.2%, the growth [9] was 89.8% and the growth [10] was 67.2%. The growth [11] was 92.8%, the growth [12] was 76.9% and the growth [14] was 77.2%. It also gave a growth [15] of 92%, a growth [16] of 52.3% and a growth [17] of 52.8%. The growth [18] was 56.9% and the growth [19] was 71.5%.
With Brc1ccc(SSc2ccc(Br)cc2)cc1 the growth [1] was 77.3%, the growth [2] was 77.2% and the growth [3] was 87.9%. It also gave a growth [4] of 65.8%, a growth [5] of 39.7% and a growth [6] of 54.7%. The growth [7] was 96.9%, the growth [8] was 3.5% (active) and the growth [9] was 97.6%. For the same molecule, the growth [10] was 101%, the growth [12] was 63.8% and the growth [13] was 49.6%. For the same molecule, the growth [14] was 97.1%, the growth [15] was 109% and the growth [16] was 106%. For the same molecule, the growth [17] was 71.2%, the growth [18] was 8.01% (active) and the growth [19] was 4.43% (active).
In the case of CC(=O)OCC1OC(OC(C)=O)C(OC(C)=O)C(OC(C)=O)C1OC(C)=O (stereo not drawn), the growth [1] is reported as 98.2% and 104%, the growth [2] is reported as 67.1% and 98.6% and the growth [3] is reported as 102% and 106%. The growth [4] was 95.6% and 96%, the growth [5] was 105% and 104% and the growth [6] was 102% and 100%. For the same molecule, the growth [7] was 109% and 99.9%, the growth [8] was 96.9% and 97.3% and the growth [9] was 103% and 109%. For the same molecule, the growth [10] was 109% and 111%, the growth [11] was 99.7% and the growth [12] was 104% and 105%. The growth [13] was 79.8% and 94.2%, the growth [14] was 110% and 106% and the growth [15] was 96.4% and 105%. The growth [16] was 97.1% and 100%, the growth [17] was 112% and 85.9% and the growth [18] was 95.2% and 110%. For the same molecule, the growth [19] was 98.9% and 99.9%.
With CC1(C)COC(=S)N1 the growth [1] was 103%, the growth [2] was 87.4% and the growth [3] was 107%. The growth [4] was 101%, the growth [5] was 100% and the growth [6] was 112%. The growth [7] was 93%, the growth [8] was 99.9% and the growth [9] was 104%. The growth [10] was 107%, the growth [11] was 94.1% and the growth [12] was 93.5%. For the same molecule, the growth [13] was 90.7%, the growth [14] was 101% and the growth [15] was 97.5%. For the same molecule, the growth [16] was 95.7%, the growth [17] was 121% and the growth [18] was 108%. It also gave a growth [19] of 108%.
In the case of O=c1[nH]cnc2c1ncn2C1OC(CO)C(O)C1O (stereo not drawn), the growth [1] is reported as 135% and 124% and 110%, the growth [2] is reported as 115% and 99.9% and 98.8% and the growth [3] is reported as 99.5% and 106% and 93.5%. For the same molecule, the growth [4] was 108% and 110% and 102%, the growth [5] was 89.3% and 81.6% and 98.8% and the growth [6] was 106% and 109% and 107%. For the same molecule, the growth [7] was 96.1% and 106% and 98.6%, the growth [8] was 101% and 103% and 91.7% and the growth [9] was 113% and 116% and 118%. For the same molecule, the growth [10] was 110%, the growth [11] was 123% and 107% and 93.1% and the growth [12] was 99.8% and 121% and 96.1%. For the same molecule, the growth [13] was 113% and 102% and 55.3%, the growth [14] was 113% and 114% and 106% and the growth [15] was 116% and 109% and 105%. The growth [16] was 113% and 95.3% and 63.4%, the growth [17] was 116% and 129% and 113% and the growth [18] was 99.5% and 90.3% and 69.9%. The growth [19] was 93% and 76% and 105%.
NN1CCOC(c2ccccc2)C1 (stereo not drawn) showed a growth [1] of 101%, a growth [2] of 109% and a growth [3] of 101%. It also gave a growth [4] of 102%, a growth [5] of 94.3% and a growth [6] of 103%. It also gave a growth [7] of 90.2%, a growth [8] of 94.6% and a growth [9] of 112%. For the same molecule, the growth [10] was 110%, the growth [11] was 115% and the growth [12] was 102%. The growth [13] was 71.4%, the growth [14] was 122% and the growth [15] was 99.1%. The growth [16] was 109%, the growth [17] was 107% and the growth [18] was 99.3%. For the same molecule, the growth [19] was 76.1%.
Cc1cc(-c2cc(C)c(O)c(C)c2)cc(C)c1O showed a growth [1] of 70.8%, a growth [2] of 65% and a growth [3] of 83.8%. The growth [4] was 88.6%, the growth [5] was 80.9% and the growth [6] was 73.9%. For the same molecule, the growth [7] was 62.8%, the growth [8] was 76.8% and the growth [9] was 88%. It also gave a growth [10] of 73.5%, a growth [11] of 68.2% and a growth [12] of 90.5%. For the same molecule, the growth [13] was 77.1%, the growth [14] was 90.5% and the growth [15] was 92.1%. It also gave a growth [16] of 59.4%, a growth [18] of 82.6% and a growth [19] of 74.9%.
For C/C(=C\c1ccccc1)c1ccccn1, the growth [1] was 103%, the growth [2] was 89.1% and the growth [3] was 92.1%. The growth [4] was 107%, the growth [5] was 98.7% and the growth [6] was 103%. The growth [8] was 112%, the growth [9] was 107% and the growth [10] was 128%. The growth [11] was 98.7%, the growth [12] was 95.8% and the growth [13] was 98.9%. It also gave a growth [14] of 162%, a growth [15] of 105% and a growth [16] of 102%. It also gave a growth [17] of 111%, a growth [18] of 94.5% and a growth [19] of 73.3%.
Molecule CC(C)NC(=O)N/C=C(\C#N)C(N)=O has a growth [1] of 101%, a growth [2] of 83.2% and a growth [3] of 110%. It also gave a growth [4] of 114%, a growth [5] of 94.9% and a growth [6] of 101%. It also gave a growth [7] of 101%, a growth [8] of 97.2% and a growth [9] of 100%. For the same molecule, the growth [10] was 101%, the growth [11] was 97.2% and the growth [12] was 99.1%. The growth [13] was 87.8%, the growth [14] was 99.7% and the growth [15] was 94.8%. It also gave a growth [16] of 81.5%, a growth [17] of 112% and a growth [18] of 114%. The growth [19] was 106%.
Work on CC(C)(O)C(=O)O yielded a growth [1] of 105%, a growth [2] of 94.6% and a growth [3] of 103%. The growth [4] was 97.9%, the growth [5] was 98.2% and the growth [6] was 103%. It also gave a growth [7] of 103%, a growth [8] of 101% and a growth [9] of 104%. It also gave a growth [10] of 112%, a growth [11] of 94% and a growth [12] of 102%. The growth [13] was 95.2%, the growth [14] was 98.9% and the growth [15] was 104%. For the same molecule, the growth [16] was 101%, the growth [17] was 103% and the growth [19] was 108%.
For CC(=O)NCC(=O)c1ccc([N+](=O)[O-])cc1, the growth [1] was 111%, the growth [2] was 99.1% and the growth [3] was 103%. The growth [4] was 102%, the growth [5] was 98.4% and the growth [6] was 103%. It also gave a growth [7] of 101%, a growth [8] of 95% and a growth [9] of 105%. The growth [10] was 136%, the growth [11] was 102% and the growth [12] was 105%. It also gave a growth [13] of 80.5%, a growth [15] of 103% and a growth [16] of 103%. For the same molecule, the growth [17] was 81.2%, the growth [18] was 99.5% and the growth [19] was 98.4%.

Source: PubChem BioAssay (NCI)
